We go through 7 compounds from ChEMBL document CHEMBL1961873, “Compounds: GSK PKIS; Assays: Nanosyn kinase panel” (2012).

Assay [1] concerns Proto-oncogene tyrosine-protein kinase receptor Ret (Homo sapiens), P07949 [Y791F]. Particulars: at 1 µM.
Assay [2] concerns the target Macrophage-stimulating protein receptor (Homo sapiens) (UniProt Q04912). Particulars: at 0.1 µM.
Assay [3] shares this target. Particulars: at 1 µM.
The target in assay [4] is Proto-oncogene tyrosine-protein kinase ROS (Homo sapiens) (UniProt P08922). Particulars: at 0.1 µM.
For assay [5] the target is unchanged. The settings on record: at 1 µM.
Assay [6] concerns the target Proto-oncogene tyrosine-protein kinase Src (Homo sapiens) (UniProt P12931). Particulars: at 0.1 µM.
Assay [7] shares this target. Particulars: at 1 µM.
Assay [8] concerns the target Tyrosine-protein kinase Srms (Homo sapiens) (UniProt Q9H3Y6). The settings on record: at 0.1 µM.
Assay [9] has the same target. The settings on record: at 1 µM.
Assay [10] addresses Tyrosine-protein kinase SYK (Homo sapiens) (UniProt P43405). Particulars: at 0.1 µM.
Assay [11] shares this target. The settings on record: at 1 µM.
Assay [12] concerns the target T1, Tyrosine-protein kinase Tec (Homo sapiens) (UniProt P42680).
T1 sequence (whole entry): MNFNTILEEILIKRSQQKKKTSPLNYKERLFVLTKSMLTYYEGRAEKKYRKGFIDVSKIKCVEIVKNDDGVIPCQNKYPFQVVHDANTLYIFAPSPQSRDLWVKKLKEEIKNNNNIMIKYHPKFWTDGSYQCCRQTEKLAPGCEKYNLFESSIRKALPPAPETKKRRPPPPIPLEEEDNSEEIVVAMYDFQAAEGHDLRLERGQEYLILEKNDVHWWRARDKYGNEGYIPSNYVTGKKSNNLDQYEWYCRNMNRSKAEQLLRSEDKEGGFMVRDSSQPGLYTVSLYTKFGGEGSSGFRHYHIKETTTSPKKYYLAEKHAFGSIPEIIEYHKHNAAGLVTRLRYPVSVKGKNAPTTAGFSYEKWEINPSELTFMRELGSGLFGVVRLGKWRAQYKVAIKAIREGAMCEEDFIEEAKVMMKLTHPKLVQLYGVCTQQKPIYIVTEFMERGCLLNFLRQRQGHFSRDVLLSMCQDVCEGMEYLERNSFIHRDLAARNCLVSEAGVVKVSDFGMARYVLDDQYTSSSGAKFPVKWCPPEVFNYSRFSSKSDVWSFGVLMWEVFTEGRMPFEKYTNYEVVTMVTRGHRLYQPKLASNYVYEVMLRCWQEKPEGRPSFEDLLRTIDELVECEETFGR
Particulars: at 0.1 µM.

In assay [13] the target is T1, Tyrosine-protein kinase Tec (Homo sapiens). The settings on record: at 1 µM.
In assay [14] the target is Angiopoietin-1 receptor (Homo sapiens) (UniProt Q02763). Particulars: at 0.1 µM.
Assay [15] shares this target. Particulars: at 1 µM.
Assay [16] deals with T2, Non-receptor tyrosine-protein kinase TNK1 (Homo sapiens) (UniProt Q13470).
T2 sequence (whole entry): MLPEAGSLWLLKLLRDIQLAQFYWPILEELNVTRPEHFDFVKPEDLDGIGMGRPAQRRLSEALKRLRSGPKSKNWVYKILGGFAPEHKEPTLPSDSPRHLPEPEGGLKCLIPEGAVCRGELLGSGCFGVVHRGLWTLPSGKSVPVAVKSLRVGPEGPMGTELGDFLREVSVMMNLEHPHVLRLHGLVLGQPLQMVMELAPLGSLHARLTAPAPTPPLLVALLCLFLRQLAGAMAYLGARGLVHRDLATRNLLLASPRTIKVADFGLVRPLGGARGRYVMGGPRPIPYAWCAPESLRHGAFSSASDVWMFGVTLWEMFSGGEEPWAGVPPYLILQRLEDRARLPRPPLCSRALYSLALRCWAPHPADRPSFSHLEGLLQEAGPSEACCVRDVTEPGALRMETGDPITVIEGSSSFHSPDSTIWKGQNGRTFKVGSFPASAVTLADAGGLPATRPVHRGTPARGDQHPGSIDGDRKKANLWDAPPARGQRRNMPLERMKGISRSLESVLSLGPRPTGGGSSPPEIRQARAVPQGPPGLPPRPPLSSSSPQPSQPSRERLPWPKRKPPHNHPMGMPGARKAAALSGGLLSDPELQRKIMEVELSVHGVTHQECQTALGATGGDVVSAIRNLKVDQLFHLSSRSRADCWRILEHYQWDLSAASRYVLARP
The settings on record: at 0.1 µM.

The target of assay [17] is T2, Non-receptor tyrosine-protein kinase TNK1 (Homo sapiens). Particulars: at 1 µM.
Assay [18] addresses Activated CDC42 kinase 1 (Homo sapiens) (UniProt Q07912). Particulars: at 0.1 µM.
Assay [19] shares this target. The settings on record: at 1 µM.
The target of assay [20] is High affinity nerve growth factor receptor (Homo sapiens) (UniProt P04629). Particulars: at 0.1 µM.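 Note: each value is a mean of replicate percent inhibition readings against TRKA kinase.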

“And” between values parts separate entries of the source, which are not always exact repeats. Equal values may be shown once.

Chain of High affinity nerve growth factor receptor (Homo sapiens) (P04629 33-796 limits assumed): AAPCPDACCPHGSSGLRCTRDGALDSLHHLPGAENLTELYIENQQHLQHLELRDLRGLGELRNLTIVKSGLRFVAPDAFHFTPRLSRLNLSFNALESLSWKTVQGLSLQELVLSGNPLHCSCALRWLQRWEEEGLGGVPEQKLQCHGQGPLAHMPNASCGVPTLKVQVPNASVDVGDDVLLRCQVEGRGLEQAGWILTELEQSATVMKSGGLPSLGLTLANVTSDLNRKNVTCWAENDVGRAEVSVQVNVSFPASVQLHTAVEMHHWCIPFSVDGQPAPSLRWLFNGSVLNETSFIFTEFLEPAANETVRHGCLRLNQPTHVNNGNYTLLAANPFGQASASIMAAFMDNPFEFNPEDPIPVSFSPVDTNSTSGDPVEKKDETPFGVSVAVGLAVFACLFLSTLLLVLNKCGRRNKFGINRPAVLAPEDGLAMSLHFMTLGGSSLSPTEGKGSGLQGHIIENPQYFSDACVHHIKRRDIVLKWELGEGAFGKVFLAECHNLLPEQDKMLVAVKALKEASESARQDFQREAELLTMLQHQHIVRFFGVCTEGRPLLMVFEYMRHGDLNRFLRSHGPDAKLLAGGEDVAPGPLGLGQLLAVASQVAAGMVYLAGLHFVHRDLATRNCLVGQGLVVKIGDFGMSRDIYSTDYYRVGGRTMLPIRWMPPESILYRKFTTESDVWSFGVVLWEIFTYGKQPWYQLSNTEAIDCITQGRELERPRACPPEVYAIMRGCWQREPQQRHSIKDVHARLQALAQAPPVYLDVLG
Chain of Proto-oncogene tyrosine-protein kinase ROS (Homo sapiens) (P08922 whole entry): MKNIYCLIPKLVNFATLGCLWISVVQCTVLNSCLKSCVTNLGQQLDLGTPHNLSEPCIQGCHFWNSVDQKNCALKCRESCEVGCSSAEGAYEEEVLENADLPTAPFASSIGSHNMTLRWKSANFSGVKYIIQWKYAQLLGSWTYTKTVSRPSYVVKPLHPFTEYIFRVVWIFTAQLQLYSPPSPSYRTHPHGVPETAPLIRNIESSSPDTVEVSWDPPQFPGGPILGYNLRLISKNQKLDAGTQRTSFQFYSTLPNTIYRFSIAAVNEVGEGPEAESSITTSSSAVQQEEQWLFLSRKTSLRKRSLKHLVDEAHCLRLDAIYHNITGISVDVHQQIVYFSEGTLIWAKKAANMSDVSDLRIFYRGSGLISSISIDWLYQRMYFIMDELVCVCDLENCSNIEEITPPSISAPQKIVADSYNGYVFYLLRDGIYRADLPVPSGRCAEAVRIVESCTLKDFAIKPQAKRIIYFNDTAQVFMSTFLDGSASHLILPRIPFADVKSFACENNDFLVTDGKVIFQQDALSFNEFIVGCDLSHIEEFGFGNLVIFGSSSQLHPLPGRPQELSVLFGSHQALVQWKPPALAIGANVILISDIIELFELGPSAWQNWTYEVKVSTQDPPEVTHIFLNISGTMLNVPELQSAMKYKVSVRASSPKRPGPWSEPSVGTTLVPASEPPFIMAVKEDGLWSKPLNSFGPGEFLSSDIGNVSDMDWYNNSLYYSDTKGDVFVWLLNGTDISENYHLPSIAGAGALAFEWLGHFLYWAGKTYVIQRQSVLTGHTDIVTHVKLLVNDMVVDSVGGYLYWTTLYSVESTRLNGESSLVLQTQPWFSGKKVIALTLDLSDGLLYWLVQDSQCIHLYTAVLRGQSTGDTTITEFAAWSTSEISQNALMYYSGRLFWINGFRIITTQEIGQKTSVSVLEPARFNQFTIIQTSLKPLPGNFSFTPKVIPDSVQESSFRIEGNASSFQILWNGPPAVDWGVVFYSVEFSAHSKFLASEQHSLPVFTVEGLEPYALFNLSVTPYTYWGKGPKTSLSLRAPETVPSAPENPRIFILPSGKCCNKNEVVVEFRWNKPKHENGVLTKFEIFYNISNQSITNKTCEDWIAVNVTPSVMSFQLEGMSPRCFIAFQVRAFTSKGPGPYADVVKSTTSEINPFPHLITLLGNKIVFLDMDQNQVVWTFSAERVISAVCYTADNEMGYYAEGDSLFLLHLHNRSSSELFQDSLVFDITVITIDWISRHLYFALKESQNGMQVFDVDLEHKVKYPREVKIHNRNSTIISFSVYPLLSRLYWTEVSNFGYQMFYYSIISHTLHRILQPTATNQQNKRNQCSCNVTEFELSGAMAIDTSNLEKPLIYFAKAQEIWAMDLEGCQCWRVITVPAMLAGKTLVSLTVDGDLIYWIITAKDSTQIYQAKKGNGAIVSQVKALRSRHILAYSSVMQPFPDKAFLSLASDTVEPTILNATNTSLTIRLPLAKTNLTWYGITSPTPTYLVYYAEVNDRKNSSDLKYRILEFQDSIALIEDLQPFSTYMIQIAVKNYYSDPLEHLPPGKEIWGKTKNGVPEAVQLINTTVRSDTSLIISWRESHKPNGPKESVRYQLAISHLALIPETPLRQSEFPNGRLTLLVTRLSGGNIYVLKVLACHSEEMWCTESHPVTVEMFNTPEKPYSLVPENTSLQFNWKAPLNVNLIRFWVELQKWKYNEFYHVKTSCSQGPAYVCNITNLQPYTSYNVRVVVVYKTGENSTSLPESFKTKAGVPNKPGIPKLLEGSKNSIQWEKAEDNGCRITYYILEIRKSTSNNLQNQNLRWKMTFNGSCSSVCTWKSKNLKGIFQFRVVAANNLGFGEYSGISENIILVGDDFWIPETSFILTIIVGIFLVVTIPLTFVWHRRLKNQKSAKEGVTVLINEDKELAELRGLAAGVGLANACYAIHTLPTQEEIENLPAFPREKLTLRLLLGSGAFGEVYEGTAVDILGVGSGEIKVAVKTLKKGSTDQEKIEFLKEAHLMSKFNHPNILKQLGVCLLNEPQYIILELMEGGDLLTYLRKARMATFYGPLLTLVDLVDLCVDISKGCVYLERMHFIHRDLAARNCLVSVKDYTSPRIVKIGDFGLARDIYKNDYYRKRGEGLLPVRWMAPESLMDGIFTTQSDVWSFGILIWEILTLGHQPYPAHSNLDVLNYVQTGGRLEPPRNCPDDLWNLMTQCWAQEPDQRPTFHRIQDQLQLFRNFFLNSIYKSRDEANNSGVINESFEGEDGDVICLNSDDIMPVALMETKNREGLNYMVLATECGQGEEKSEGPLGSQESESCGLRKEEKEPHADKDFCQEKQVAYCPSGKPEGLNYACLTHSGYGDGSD
Chain of Activated CDC42 kinase 1 (Homo sapiens) (Q07912 whole entry, looked up): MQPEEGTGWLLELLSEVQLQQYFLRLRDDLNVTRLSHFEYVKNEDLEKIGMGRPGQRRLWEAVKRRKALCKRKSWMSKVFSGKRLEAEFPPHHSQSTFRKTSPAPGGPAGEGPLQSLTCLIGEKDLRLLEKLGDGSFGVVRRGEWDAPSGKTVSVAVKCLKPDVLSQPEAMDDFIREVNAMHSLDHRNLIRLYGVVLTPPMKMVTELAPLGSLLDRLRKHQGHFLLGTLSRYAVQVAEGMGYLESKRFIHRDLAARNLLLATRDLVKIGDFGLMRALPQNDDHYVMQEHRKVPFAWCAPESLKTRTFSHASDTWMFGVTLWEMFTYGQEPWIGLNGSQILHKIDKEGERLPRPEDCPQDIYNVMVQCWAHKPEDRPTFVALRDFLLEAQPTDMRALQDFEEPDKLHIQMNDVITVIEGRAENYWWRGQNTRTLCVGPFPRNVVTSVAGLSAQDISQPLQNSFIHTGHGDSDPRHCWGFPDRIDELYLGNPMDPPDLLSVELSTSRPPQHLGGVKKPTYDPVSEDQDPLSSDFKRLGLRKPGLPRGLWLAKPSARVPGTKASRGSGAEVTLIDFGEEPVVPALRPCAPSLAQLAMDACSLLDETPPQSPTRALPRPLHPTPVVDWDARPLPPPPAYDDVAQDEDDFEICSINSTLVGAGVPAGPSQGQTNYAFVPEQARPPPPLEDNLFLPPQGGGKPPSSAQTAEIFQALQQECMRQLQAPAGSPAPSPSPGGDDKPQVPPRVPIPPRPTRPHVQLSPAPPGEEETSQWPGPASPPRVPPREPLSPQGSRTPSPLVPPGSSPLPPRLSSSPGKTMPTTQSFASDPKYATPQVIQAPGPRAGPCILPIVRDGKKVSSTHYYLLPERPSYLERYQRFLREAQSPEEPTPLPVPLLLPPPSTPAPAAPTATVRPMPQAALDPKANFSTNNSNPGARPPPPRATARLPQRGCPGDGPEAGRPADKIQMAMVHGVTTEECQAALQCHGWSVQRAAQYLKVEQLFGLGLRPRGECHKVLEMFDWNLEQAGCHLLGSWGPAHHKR
Chain of Proto-oncogene tyrosine-protein kinase Src (Homo sapiens) (P12931 2-536 limits assumed): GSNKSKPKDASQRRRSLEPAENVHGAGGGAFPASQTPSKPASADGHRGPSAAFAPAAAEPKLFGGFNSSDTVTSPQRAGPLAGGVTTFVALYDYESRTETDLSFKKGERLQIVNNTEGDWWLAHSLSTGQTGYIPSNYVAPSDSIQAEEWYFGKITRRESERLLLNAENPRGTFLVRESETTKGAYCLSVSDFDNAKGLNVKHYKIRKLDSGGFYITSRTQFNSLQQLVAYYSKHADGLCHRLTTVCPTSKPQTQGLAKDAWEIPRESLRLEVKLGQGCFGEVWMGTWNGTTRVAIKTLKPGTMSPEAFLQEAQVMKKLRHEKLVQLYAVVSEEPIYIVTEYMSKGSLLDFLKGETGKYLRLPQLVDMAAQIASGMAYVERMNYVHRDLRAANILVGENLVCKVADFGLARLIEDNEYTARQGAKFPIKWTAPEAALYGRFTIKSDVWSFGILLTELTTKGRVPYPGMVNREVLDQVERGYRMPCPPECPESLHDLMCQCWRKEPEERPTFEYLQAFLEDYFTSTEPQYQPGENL

Broadly, the inhibition is the change of the read-out against control, counted positive when it falls. On to `COc1ccccc1-c1cc(/C=C2\C(=O)Nc3ncc(Br)cc32)cc(Br)c1O`, for which the inhibition in [1] came out at 13.2%; in assay [2], 2.48%; in [3], 7.63%; in assay [4] it was 7.94%; in assay [5], 26.1%; in assay [6], 4.87%. Moreover, the inhibition is 17.1% in [7]; 2.16% in assay [8]; 14.7% in assay [9]; -6.56% in [10]; -0.96% in assay [11]; 4.41% in assay [12]. Moreover, the inhibition in assay [13] worked out at 10.3%; in assay [14], 4.42%; in assay [15] it was 6.14%; in assay [16], 40.2%; in assay [17] it was 80.4%; in assay [18] it was 1.04%. Further, the inhibition was 0.66% in [19] and 9.43% in [20].

`CN1CCN(Cc2ccc(-c3cc4ncnc(Nc5ccc(OCc6cccc(F)c6)c(Cl)c5)c4s3)o2)CC1`: the inhibition in assay [1] is 11.4% and 17.4%; in assay [2], 3.2% and 3.55%; in assay [3], 10.2% and 6.54%; in [4], 3.07% and 6.46%; in assay [5], 6.26% and 12.4%; in assay [6] it was 4.74%. The inhibition in assay [7] was 13.4% and 18.3%; in assay [8], -1.16% and -1.22%; in [9], 0.02% and -0.37%; in [10], 0.19% and -1.76%; in assay [11], -0.79% and 0.39%; in [12], 0.53% and 4.75%. Also, the inhibition in assay [13] was 4.67% and 6.65%; in [14] it was 4.14% and 4.04%; in assay [15], 16.7% and 17.8%; in assay [16], 2.88% and 6.1%; in assay [17], 18.5% and 23.1%; in [18], 1.15% and 2.06%. The inhibition in [19] is 2.33% and 3.5%; in assay [20] it was 1.64% and -0.7%.

Take `CN(C)CCNC(=O)Nc1ccc(N(C)c2ccnc(Nc3ccc(CS(C)(=O)=O)cc3)n2)cc1`: the inhibition in assay [1] was determined as 23.3%; in [2], 3.87%; in assay [3], 7.76%; in [4], 15.3%; in [5] it was 78%; in assay [6], 4.55%. Moreover, the inhibition was 14.4% in assay [7]; -2.02% in assay [8]; -0.56% in assay [9]; -4.06% in [10]; -4.22% in [11]; 5.73% in assay [12]. The inhibition turned out to be 14.7% in assay [13]; 2.91% in assay [14]; 12.6% in [15]; 12.7% in assay [16]; 47.1% in [17]; 1.49% in assay [18]. For the same compound, the results for the inhibition in assay [19] and in assay [20] were 4.15% and 1.76%, respectively.

Turning to `CS(=O)(=O)Nc1ccc(-c2ccc3c(NC(=O)C4CC4)n[nH]c3c2)cc1`, the inhibition in assay [1] is 6.93%; in assay [2], 1.04%; in assay [3], 7.91%; in assay [4], 11.3%; in assay [5], 11.7%; in assay [6], -4.32%. For the same compound, the inhibition in assay [7] is 8.03%; in [8], -0.44%; in assay [9] it was 0.5%; in [10], -4.62%; in [11], -1.82%; in assay [12], 3.96%. The inhibition came to 7.11% in [13]; 2.18% in [14]; 10.9% in assay [15]; 2.68% in assay [16]; 5.17% in assay [17]; 1.26% in assay [18]. In addition, the inhibition in [19] worked out at 3.12%; in assay [20], 2.98%.

For `Cc1nnc(-c2cccc(-c3ccc(C(=O)NCC4CC4)cc3)c2)o1`, the inhibition was found to be 14.4% in [1]; 3.19% in assay [2]; 8.29% in [3]; 5.45% in assay [4]; 6.04% in [5]; 12.5% in assay [6]. The inhibition is 10.2% in [7]; -2.52% in assay [8]; 2.96% in [9]; -3.49% in assay [10]; -0.72% in [11]; 5.71% in assay [12]. For the same compound, the inhibition amounted to 6.71% in assay [13]; 2.51% in assay [14]; 2.87% in assay [15]; 2.91% in [16]; 11.3% in [17]; 1.67% in [18]. In addition, the inhibition is 2.25% in [19] and 3.31% in assay [20].

For the compound `CN(c1ccc(NC(=O)NCCN2CCOCC2)cc1)c1ccnc(Nc2ccc(CS(C)(=O)=O)cc2)n1`, the inhibition in assay [1] turned out to be 73.6%; in assay [2], 4.51%; in [3] it was 15.6%; in assay [4], 9.47%; in assay [5], 43.5%; in assay [6], 4.5%. Besides, the inhibition in assay [7] is 18.4%; in assay [8], -1.89%; in [9], 1.22%; in assay [10], -3.19%; in assay [11], -6.78%; in assay [12], 5.49%. For the same compound, the inhibition in [13] was found to be 24.8%; in [14], 3.99%; in assay [15], 29.3%; in assay [16], 15.5%; in assay [17] it was 63.5%; in [18] it was 1.35%. Also, the inhibition in assay [19] amounted to 8.46%; in assay [20], 1.46%.

Turning to `OCCCNc1nccc(-c2c(-c3ccc(F)cc3)nn3cc(C(F)(F)F)ccc23)n1`, the inhibition in assay [1] turned out to be 6.1%; in assay [2], 0.58%; in [3], 1.65%; in assay [4] it was 4.09%; in assay [5], 6.03%; in [6] it was 5.06%. The inhibition in assay [7] was 8.49%; in [8] it was -0.48%; in assay [9] it was -0.71%; in [10] it was 5.03%; in assay [11], 0.36%; in [12], 3.37%. The inhibition in assay [13] was determined as 5.41%; in assay [14], 2.38%; in assay [15], 5.06%; in assay [16] it was 0.14%; in assay [17], 3.92%; in assay [18] it was 0.22%. Moreover, the inhibition in assay [19] is 1.57%; in assay [20], 3.24%.
